Source: PubChem BioAssay
Only some compounds are listed: those with a hit (about 19% of all), similar ones and a draw of the others.
RORgamma inh – inhibitors of mouse ROR gamma transcriptional activity; 310,000 tested, 5.4% active; Drosophila S2 Gal4-RORgamma UAS-luciferase reporter, 20 h; P51450; Potency, µM (series often up to 53.6 µM), without a hit: at the top dose activity change, negative = inhibition, hits mostly inhibitors; AID 2551; also: nearly all actives have a fitted effect of over 60% in size
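ROR gamma transcriptional activity was tracked as Gal4-UAS luciferase output in stably transfected Drosophila Schneider cells, with compound added 1 hr before 700 uM copper sulfate induction and a 20 hr ambient-temperature incubation.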
VP16 counter – inhibits Gal4-VP16 luciferase reporter, ROR gamma counter-screen. Drosophila S2 Gal4-VP16 UAS-luciferase, luminescence, 20 h. Potency, µM (top dose mostly 53.6 µM), without a hit: top-dose activity, negative = inhibition, usual class: inhibitors. 310,000 tested, 3.5% active. AID 2546;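 also: Gal4-VP16 expression switched on by copper sulfate through the metallothionein promoter; nearly all actives have a fitted effect of over 50% in size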
DT40 TDP1 CPT – DT40-hTDP1 cell growth loss with CPT; chicken DT40 Tdp1-/-;hTDP1 cells + 20 nM CPT, ATP luminescence, 48 h; Potency, µM (titrated, usually from 46.2 µM), for inactives: top-dose activity change, negative = growth inhibition, hits mostly inhibitors; 420,000 tested, 12% active; also: nearly all actives have a fitted effect of over 55% in size
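Chicken DT40 Tdp1-/- cells stably complemented with human TDP1 were seeded at 400 cells/well in medium containing 20 nM camptothecin, exposed to pin-transferred compounds, and grown at 37 °C for at least 48 hr. Viability was read as ATP luminescence.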
TDP1 cell noCPT – qHTS for Inhibitors of human tyrosyl-DNA phosphodiesterase 1 (TDP1): qHTS in cells in absence of CPT; 420,000 tested, 15% active; Potency, µM (titrated, usually from 46.2 µM), for the others: at the highest dose activity change, negative = growth inhibition, hits mostly inhibitors; DT40 Tdp1-/- hTDP1 cells, no CPT, ATP luminescence, 48 h; also: nearly all actives have a fitted effect of over 55% in size
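Growth kinetics read by CellTiter-Glo luminescence after ≥48 hr at 37 °C. Cells: DT40 Tdp1-/- stably carrying human TDP1, 400 per well, compound exposure in the absence of CPT (DMSO vehicle).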
TDP1 inh – inhibitors of human tyrosyl-DNA phosphodiesterase TDP1. Potency, µM (doses to about 130 µM), for the others: at the top dose activity change, negative = inhibition, actives largely listed as inhibitors. Q9NUW8. recombinant TDP1, AlphaScreen DNA substrate cleavage. 350,000 tested, 0.28% active. AID 485290; also: nearly all actives have a fitted effect of over 40% in size
Target sequence (Q9NUW8 whole entry, looked up): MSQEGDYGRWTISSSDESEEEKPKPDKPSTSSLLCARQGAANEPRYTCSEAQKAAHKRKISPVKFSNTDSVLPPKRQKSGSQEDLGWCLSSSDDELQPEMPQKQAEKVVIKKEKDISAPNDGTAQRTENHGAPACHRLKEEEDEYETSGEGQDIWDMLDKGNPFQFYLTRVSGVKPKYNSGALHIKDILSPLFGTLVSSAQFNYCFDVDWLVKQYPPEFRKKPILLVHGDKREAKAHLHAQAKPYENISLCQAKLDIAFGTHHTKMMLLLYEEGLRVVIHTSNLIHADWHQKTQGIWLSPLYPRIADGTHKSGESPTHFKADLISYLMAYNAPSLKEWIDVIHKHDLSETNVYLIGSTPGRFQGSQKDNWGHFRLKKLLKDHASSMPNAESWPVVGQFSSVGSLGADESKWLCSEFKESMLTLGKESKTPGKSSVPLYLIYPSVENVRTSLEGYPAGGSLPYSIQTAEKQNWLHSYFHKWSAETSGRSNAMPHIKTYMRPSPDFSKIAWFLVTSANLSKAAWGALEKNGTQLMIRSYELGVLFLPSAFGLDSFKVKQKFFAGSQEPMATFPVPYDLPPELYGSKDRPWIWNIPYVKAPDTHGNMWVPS
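Signal: AlphaScreen proximity between streptavidin donor and anti-FITC acceptor beads on intact substrate. Reaction: Tdp1 1 nM, substrate 15 nM final, 5 min RT after 15 min compound preincubation.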
* = called active by the depositor; ? = inconclusive; . = no result given; ! = repeats disagree; [ ] = remark or other dose. Calls follow the shape of the dose curve; as a rule, active = well fitted curve in the direction sought with a large enough effect; inconclusive = small, poorly fitted or top-dose-only effect, or another doubt; inactive = no such curve, though single readings can be large; an effect the other way counts as inactive or inconclusive. % is scaled to controls: 0 for no effect and ±100 for the full control effect; potency is read from the fitted curve at half-maximal effect.

SMILES	RORgamma inh	VP16 counter	DT40 TDP1 CPT	TDP1 cell noCPT	TDP1 inh
Cc1cc(C(=O)Nc2cccc(S(=O)(=O)N3CCOCC3)c2)c2ccccc2n1	.	.	?	23µM*	0%
Cc1csc(CNc2ncnc3ccc(-c4ccc5c(c4)OCO5)cc23)n1	.	.	.	.	0%
Cc1ccc(S(=O)(=O)N2CCN(c3ccc(C(=O)N4CCOCC4)cc3[N+](=O)[O-])CC2)cc1	?	-26%	18µM*	12µM*	4%
COc1cccc(-c2nnc(-c3ccco3)o2)c1	-35%	-28%	?	29µM*	5%
CCC(CO)[n+]1c(C)cc(/C=C2\Sc3ccccc3N2Cc2ccccc2)cc1C (centres undefined)	?	7.1µM*	2.3µM*	2.3µM*	4%
Cc1ccccc1Nc1nc(N)nc(COc2ccc(C#N)cc2)n1	35%	7%	-10%	0%	1%
CCOc1ccc(-n2c(Cc3ccccc3)nnc2SCc2nc(-c3ccccc3OC)no2)cc1	.	.	?	16µM*	6%
Cc1ccc(Nc2nc(N)nc(CSc3nccn3C)n2)c(C)c1	-19%	1%	7%	1%	-1%
CCCCN(C)C(=O)CSc1c2c(nc3ccc(Cl)cc13)CCCC2	.	.	?	?	-2%
CCOC(=O)C(C)Sc1nc2c(cnn2-c2ccc(F)cc2)c(=O)[nH]1 (centres undefined)	-2%	3%	21µM*	?	.
Oc1ccc(/C=N/N=C(c2ccccc2)c2ccccc2)c(O)c1O	?	?	?	?	2%
CCN(CCNC(=O)C1CCCN(Cc2nc(-c3ccc(OC)cc3)oc2C)C1)c1ccccc1 (centres undefined)	?	?	16µM*	23µM*	12%
CCc1ccc(S(=O)(=O)N2c3ccc(C)cc3C3CN(C)CCC32)cc1 (centres undefined)	.	.	?	?	1%
COc1cc2ncnc(N[C@H](C)c3ccccc3)c2cc1OC	23%	-6%	18µM*	23µM*	.
COc1ccc(NS(=O)(=O)c2ccc(N3CCCC3)c(N)c2)cc1	-1%	?	5.2µM*	4.6µM*	.
CC1CCN(C(=O)CSc2nnc(CSc3ncccn3)n2C)CC1	-28%	2%	-24%	-2%	-1%
CC(=O)Nc1cccc(N(C)S(C)(=O)=O)c1	27%	-1%	-15%	-11%	7%
Cc1cccc(C)c1NC(=O)COC(=O)c1ccc2[nH]c3c(c2c1)CCCC3	-36%	?	?	?	6%
CN(Cc1nccn1C)C(=O)c1ccc2nc(Cc3ccccc3F)oc2c1	18%	19%	-3%	18%	1%
COc1ccc(-c2cc(C(F)(F)F)c(C#N)c(SCC(=O)Nc3nc(C)co3)n2)cc1	-3%	0%	?	?	7%
O=C(C1CC1)N1CCc2cc(Br)cc(S(=O)(=O)Nc3ccc(F)c(F)c3)c21	.	.	23µM*	23µM*	9%
N#CC(C(=O)NCc1ccco1)c1nc2ccccc2nc1N1CCOCC1 (centres undefined)	-19%	?	?	?	12%
COc1cc(CCCN2CCNC[C@H]2Cc2cccc3ccccc23)cc(OC)c1OC	.	.	?	?	-6%
Cc1c(C=O)c2ccccc2n1CC(=O)NC(C)c1ccccc1 (centres undefined)	44%	-4%	?	23µM*	3%
COc1ccc(NC(=S)N(CCCN2CCOCC2)C(C)c2cc3ccccc3o2)cc1 (centres undefined)	10µM*	-27%	-19%	-23%	4%
SMILES	RORgamma inh	VP16 counter	DT40 TDP1 CPT	TDP1 cell noCPT	TDP1 inh
Cc1cc(C)nc(/N=C(\N)Nc2ccc(S(=O)(=O)O)cc2)n1	7%	7%	0%	8%	0%
CC(C)N1CCN(Cc2ccc(-c3ccccc3Cl)o2)CC1CCO (centres undefined)	-9%	-2%	?	?	-4%
O=C(NCCc1ccc(F)cc1)C(=O)NCC1CCCN1S(=O)(=O)c1ccccc1 (centres undefined)	.	.	10µM*	8.2µM*	.
Cc1ccc(Cl)cc1N1CCN(C(=O)c2ccc3nc(N4CCC(C)CC4)sc3c2)CC1	.	.	21µM*	21µM*	-3%
Cc1nc(-n2nc(C)c(CCC(C)C)c2C)sc1C(=O)Nc1cccc(Cl)c1C	.	.	0%	-13%	-6%
Cc1ccc(C)c(Cn2nc(-c3cc(C)ccc3C)ccc2=O)c1	1%	-5%	?	21µM*	7%
CCOc1ccc2[nH]c(=O)c(C(c3nnnn3Cc3ccco3)N3CCN(C)CC3)cc2c1 (centres undefined)	3.5µM*	3.5µM*	1%	-18%	3%
O=C(Cc1ccc(Cl)cc1)Nc1ccc2oc(-c3ccccc3)nc2c1	.	.	-29%	?	2%[2.28 µM]
CCN(CC)S(=O)(=O)c1cccc(-c2cn3cc(C)ccc3n2)c1	?	?	21µM*	18µM*	2%
Clc1ccc2nnnc(-c3ccccc3)c2c1	?	-20%	3.3µM*	4.1µM*	8%
COc1ccc(CCNC(=O)CSc2cn(CCNC(=O)c3cccc(C(F)(F)F)c3)c3ccccc23)cc1OC	.	.	21µM*	15µM*	3%
Cc1cccc(N2C(=O)C3C4C=CC(C5CC45)C3C2=O)n1 (centres undefined)	-1%	0%	8%	-1%	8%
COc1ccc(OC)c(S(=O)(=O)NCc2cn3ccsc3n2)c1	-18%	-14%	2%	-6%	-1%
CCN(CC)CCCNc1nc2ccccc2c2nc(-c3ccncc3)nn12	-15%	-9%	?	21µM*	.
COc1cccc(CN2CCN(C(=O)c3cccc4ccccc34)CC2)c1	-8%	2%	-2%	11%	.
Nc1[nH]c(C(=O)c2ccccc2)c(-c2cccnc2)c1C(=O)NC1CCCCC1	.	.	-11%	?	.
Cc1ccc(S(=O)(=O)N(C)C)cc1NC(=O)c1cncc(Br)c1	10µM*	2.5µM*	13µM*	12µM*	4%
C[C@H](CO)N1C[C@H](C)[C@@H](CN(C)S(=O)(=O)c2ccccc2)Oc2ccc(NC(=O)CCC(F)(F)F)cc2C1=O	.	.	21µM*	-30%	0%
CCc1nnc(NC(=O)CCC(=O)NC2CCCC2)s1	2%	-4%	-15%	4%	4%
COc1cc(C)ccc1OCc1cc(C(=O)N(Cc2c(C)nn(C)c2C)C2CC2)no1	?	?	?	16µM*	2%
CNC(=S)N(CCc1ccccc1)Cc1cc2cc(OC)c(OC)cc2[nH]c1=O	8%	-6%	1%	?	8%
CC1(C)CN(c2ccccc2)N(C(=O)c2ccc(F)cc2)C1=O	18%	3%	?	?	0%
Cc1c(C(=O)NCc2cccnc2)sc2nc(-c3ccccc3)cn12	40%	-5%	-10%	16µM*	.
Cc1cc(OCC(=O)Nc2sc3c(c2C#N)CC(C)(C)NC3(C)C)c(C(C)C)cc1Cl	-37%	-26%	?	16µM*	5%
CC(C)Cn1c(-c2ccccc2F)n[nH]c1=S	5.6µM*	10µM*	12%	-7%	.
